# Unmarked numbers belong to inactive results. The rule behind the calls is not given here.
# B1: d8r1_design_ppi_271_dldesign_0_cycle0_af2pred (protein)
# chain: AAAELAATIAAAAAAAAADGPRGLALLAGAILRAFPSLSAETLAEIIRLAAADPAAAAEAIAALAAAHPEAAPALAAALRAALAELA
# B2: d8r1_design_ppi_584_dldesign_0_cycle0_af2pred (protein)
# chain: AAARAAEAAALKAKAKEIAAEAFSYAALSSRDEEAKKEADKKIEELKKLAKEAKAKGLEEAAKFAEDFAEGAETLKKVVEEA
# B3: d8r1_design_ppi_295_dldesign_0_cycle0_af2pred (protein)
# chain: SLKEKAEKHLELAQKYAEKAGKLRGVKIEVKGANLEELKALRKEFGAWADEAAKAGDKETAIEATRAAAHLGEAIDLLEEL
# B4: d8r1_design_ppi_948_dldesign_0_cycle0_af2pred (protein)
# chain: SEEAKKKYEEEKKKLEELRKEAEKLAAADPAAGGAIATLIDNGIAAGDKLYEAGSVESAAKLLESVREKAERLLAELRAAVAA
# B5: d8r1_design_ppi_1162_dldesign_0_cycle1_af2pred (protein)
# chain: MSLAEEAALEGQKNSPMLGAVLYGHAKRSDAAVAELLLEAAKGDAATARAQARAAAALLPPEEGARLVTDVTAALEADEKDK
# B6: d8r1_design_ppi_1335_dldesign_0_cycle0_af2pred (protein)
# chain: EAAAAATIEAAAKAAAEFTGLPVEEVLALAALAAADPAAARALRERLGEEDPLRAAAADVMLTVVAQAKRELA
# B7: d8r1_design_ppi_1305_dldesign_0_cycle1_af2pred (protein)
# chain: MEAEKLAKELLEKAKELAALPMGEASKAAAALAKEYAAKNPEVALKAAKIAYEKAVKDPSVSSKVRQLLAAALAEATYELKKKKAAA
# B8: d8r1_design_ppi_457_dldesign_0_cycle1_af2pred (protein)
# chain: AAAKAAAAAEAEALIAKAEAVVKAIKDFTALAAASTPEDGAAALRAAENLKTTAVDLATQAAALAKALGRPDLATRATAVAQAAKDAM
# B9: d8r1_design_ppi_360_dldesign_0_cycle1_af2pred (protein)
# chain: SEAYEKAVEEAAERVAALIKAAVAAGATPAEAWAAAAKKIEEERKKLKEKFGEEQAEEGARRITARAAKALLRAMAAREE
# B10: d8r1_design_ppi_1045_dldesign_0_cycle0_af2pred (protein)
# chain: SADTKEGADLFTKAAEQLLKVGEELLKKGKETGDEKLIKEALKYFEAAAAYAEAAATLAAKADAAAAAKAKELKEKAKKAAEEAKKAL
# B11: d8r1_design_ppi_508_dldesign_0_cycle0_af2pred (protein)
# chain: AGEEALEKAIKEVKELISEAAKALQESREKGIEKAKEGAKRAEKLKKEAAKEPLAERIGRVLESAKGFLEKLKEALEES
# B12: d8r1_design_ppi_227_dldesign_0_cycle1_af2pred (protein)
# chain: GAKAKAKAVLDKAKEKLAEAMKAALDADESKKPEVYKLIAEAAAALAKGIAAYKAAKNEAQLKEAIAWFEKAIAAAEKAIKLAK
# B13: d8r1_design_ppi_901_dldesign_0_cycle1_af2pred (protein)
# chain: AAAAARADIATLLAFMTKAIAEGDESAANMAANGAIASGAKAGPELAAQAAAEAAAARAAALAAKAAAAA
# B14: d8r1_design_ppi_713_dldesign_0_cycle1_af2pred (protein)
# chain: AEFLAQGRAAAAATSPANAAALEAAYAAAKAQEDKMEGMKILLATATTLAAASTPAEAVLIGKAAAYFIADLLS
# B15: d8r1_design_ppi_623_dldesign_0_cycle0_af2pred (protein)
# chain: SAAAAAAAAAAKAALAAAKKKAEEAVKLTPEEAAKVLGEIAAAATAALAAATDAADRAALRAAAAEVFSTGAKNLAKAAKKAEE
# B16: d8r1_design_ppi_20_dldesign_0_cycle1_af2pred (protein)
# chain: KEEKAEKMKKEAEKYVERAKADAAKLAGSPQAATAAKLAASAEKSAELMKKALEEGDFGLAEVFLAAAKAAAEQLAKMAAA
# B17: d8r1_design_ppi_1006_dldesign_0_cycle0_af2pred (protein)
# chain: AAAAAAAKAARTKEVIAKMKELISEAMLAKSEGTGVEALKKAAEEAKKLAKEAKAAGDTAAATVANNAAAFLETAAKAEEEAK
# B18: d8r1_design_ppi_891_dldesign_0_cycle0_af2pred (protein)
# chain: SAVREEAERKAEEVAELAKKDPEKGLEAMKAYLEELVAAGHREAALYAAARAASLMFSDPSTLETAIAVSRYAAELAA
# B19: d8r1_design_ppi_41_dldesign_0_cycle0_af2pred (protein)
# chain: RGEEVLERVKESASRAMSLAAKDPSLSEKVLEALALASEAGRAIKTEGVEKGEELAKKAEELTKEIEEEAK
# B20: d8r1_design_ppi_560_dldesign_0_cycle0_af2pred (protein)
# chain: SAEEEEEKLREEAEKAVAEAKATAAAFKAQAATATPEKAAALNAAVAALAGLIKIAEDPEARRGASRAAKSVIAHAKRVLAA
# B21: d8r1_design_ppi_1314_dldesign_0_cycle0_af2pred (protein)
# chain: SSEEEEAKRLAARAARAAARRLEEAAEERAAEDPEAARRAAEEGRRLAEEAEKGNAEEAKRALTEITRLLREVLA
# B22: d8r1_design_ppi_895_dldesign_0_cycle1_af2pred (protein)
# chain: MTPEAKSAFAAAQSLADAIKLGAKEGLLTPETRAALVEKLRAAAAEAAALDPAIAPQAAALAADAEAAAA
# B23: d8r1_design_ppi_310_dldesign_0_cycle1_af2pred (protein)
# chain: ALAAALNSVAALAKLAAELLETDPAAGKQLAKNVAVALAKLGLTEEAARLKAATPEELKAVAKEAAAAAKAAAAALA
# B24: d8r1_design_ppi_1220_dldesign_0_cycle0_af2pred (protein)
# chain: KEEEADKLAVEAMRLLGEAAELTKKATTKEQVEAAKKKAEEAKKKAEELLKVDPRKKGLAEALKSAAKKVLEAAEKKEKEL
# B25: d8r1_design_ppi_661_dldesign_0_cycle1_af2pred (protein)
# chain: AAADAAAAAAAATAGANAVAAAQLALELNPKSAIDLAEAAIAHFKKLAATGSPAVAAQANAAIAALEAVKAQAKKKLAAE
# B26: d8r1_design_ppi_416_dldesign_0_cycle1_af2pred (protein)
# chain: SDESARIKAETLGRISEAMREARRAAEEGDVERAREAAERAREAGREGAEKALELGDESTAESLRSTAEKVAERAERLAEEAAA
# B27: d8r1_design_ppi_587_dldesign_0_cycle1_af2pred (protein)
# chain: MLTPEALNAIAKLGSEAGSLAAKATPEQKAEGRKLGELVAEKMLASSPEEALEIAKKLLEEGKKDLTYAVATATAASRVLRAYLQQLS
# B28: d8r1_design_ppi_31_dldesign_0_cycle1_af2pred (protein)
# chain: DKYSQMAEVWGMLSEVVARVAAELGPEAAEEAIKRAGEAASAAAKDVEEGEKKAKEVKEWADKQLAAAAA
# B29: d8r1_design_ppi_477_dldesign_0_cycle1_af2pred (protein)
# chain: SAEDVKRAAAGLKAAAKAYAALAAENKEVKEAAKELEKAAKLLLEDPEKGREKAAEESLKLNQLVIKAAD
# B30: d8r1_design_ppi_713_dldesign_0_cycle0_af2pred (protein)
# chain: DEFLAEANAAAAATSPANAAALNAAFAAALAQSDVGEGIKTLAAAADALAAASTPADAANIGKATSYFIAYLSS
# B31: d8r1_design_ppi_701_dldesign_0_cycle1_af2pred (protein)
# chain: EERRRRGEELLLEALALIGAAARDPAAAPAAVAALRAAAALVPELAPELERAAALVEAGLAAAKEAAAIVGSLALKMAS
# B32: d8r1_design_ppi_645_dldesign_0_cycle1_af2pred (protein)
# chain: KIEKAKELLKKAKELLKEAKANPETAIEKAKAALADLSEAASLAAEAAKDPETKEEAEKLLAEAKKLGLEATQLLMKQSSLEEK
# B33: d8r1_design_ppi_1118_dldesign_0_cycle0_af2pred (protein)
# chain: SEGSEALARFAKSMAEVAKIKAEEAAKVDAEVAAIFKEAAKLYEEAAKAAKEDVEKGKKLLTEANKKMAEGLAAMKKKKA
# B34: d8r1_design_ppi_823_dldesign_0_cycle1_af2pred (protein)
# chain: SSSEEEIDAKLEAAVAAVKEATALAKAAVAEGPAALPALEAFAAEKTAEFAKLGGVGAAAGAALQAVVDAARAQLA
# B35: d8r1_design_ppi_516_dldesign_0_cycle1_af2pred (protein)
# chain: AEEELRRQIEEQGERLEEAAEELRRLAEEARERDPAAGRALEAAAESLRGLVEIAKELDPGSAQGVIQVAERVAERARRLAEEYLAA
# B36: d8r1_design_ppi_1238_dldesign_0_cycle0_af2pred (protein)
# chain: MEETKKLIEEARKLAEEARRALKEDKERALELLREAANKASKALALADEESEELAEEAKKVLAEISKVAKELAK
# B37: d8r1_design_ppi_14_dldesign_0_cycle1_af2pred (protein)
# chain: AAAVAAAIEAAMRAAMPSDPAKAAELAALIAAKGLAGAKEAARKAMELFREDPELGKQAFAGVDAARAILAAA
# B38: d8r1_design_ppi_1191_dldesign_0_cycle0_af2pred (protein)
# chain: AAAALAAQAAAYTATYNAASAALAVALADPSFSPQSQKNIAQSQVDAATKALEAATAYDPAQAAAWQAALDAAQAQLAAI
# Biological target: PDL1, Q9NZQ7
# Sequence (Q9NZQ7 whole entry): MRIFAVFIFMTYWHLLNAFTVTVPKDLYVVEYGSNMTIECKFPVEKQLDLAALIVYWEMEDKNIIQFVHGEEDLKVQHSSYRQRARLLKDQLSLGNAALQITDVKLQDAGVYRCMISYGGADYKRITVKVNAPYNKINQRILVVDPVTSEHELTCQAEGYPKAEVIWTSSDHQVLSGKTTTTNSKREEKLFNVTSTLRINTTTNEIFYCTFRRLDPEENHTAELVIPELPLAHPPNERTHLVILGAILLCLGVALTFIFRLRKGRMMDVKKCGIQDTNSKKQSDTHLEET
row,Binder,binding in a display sort
1,B1,not found
2,B2,not found
3,B3,not found
4,B4,not found
5,B5,not found
6,B6,not found
7,B7,not found
8,B8,not found
9,B9,not found
10,B10,not found
11,B11,not found
12,B12,not found
13,B13,not found
14,B14,not found
15,B15,not found
16,B16,not found
17,B17,not found
18,B18,not found
19,B19,not found

row,Binder,binding in a display sort
1,B20,not found
2,B21,not found
3,B22,binds (active)
4,B23,not found
5,B24,not found
6,B25,not found
7,B26,not found
8,B27,not found
9,B28,not found
10,B29,not found
11,B30,not found
12,B31,not found
13,B32,not found
14,B33,not found
15,B34,not found
16,B35,not found
17,B36,not found
18,B37,binds (active)
19,B38,not found

# Reference: article PMC13494018
